Consider 13 compounds from PubChem BioAssay (NCI).

This is part of a sample that, as a whole, favours compounds with a hit. Of some 83,000 tested, about 20% had one in any assay.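 96-well plates, one dose, 48 hours. Percent growth reported; active if below 10.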 Unmarked numbers belong to inactive results. The source made the active and inactive calls.

Holding throughout (experiment): NCI-60 one-dose screen, 48 h (100 = growth as untreated, 0 = no growth, -100 = all killed)
Holding throughout (conditions): 10 µM unless noted

The subject of test [1] is HCT-15 colon.
Test [2] deals with HT29 colon.
The test system of test [3] is SNB-75 CNS.
The test system of test [4] is SNB-19 CNS.
In test [5] the test system is U251 CNS.
Test [6] deals with PC-3 prostate.
Test [7] deals with SK-MEL-5 melanoma.
The subject of test [8] is UACC-62 melanoma.
The subject of test [9] is LOX IMVI melanoma.
Test [10] concerns SK-MEL-28 melanoma.

As for `CCCCCOC(=O)c1ccccc1O`, the growth in test [1] is 97.4%; in test [2] it was 96.5%; in test [3], 83.1%; in test [4], 106%; in test [5], 101%; in test [6], 86.9%. Further, the growth was 103% in test [7], 97.9% in [8], 104% in test [9] and 110% in test [10].
As for `CS(=O)(=O)O[C@@H]1C(=O)N(c2cc3c4ccccc4ccc3c3ccccc23)[C@H]1c1ccc(F)cn1`, the growth in test [1] was 29.1%; in [2] it was 3.71% (active); in test [3] it was -0.245% (active); in test [4], 38.3%; in test [5], 29.5%; in test [6], 34.7%. Also, the growth in [7] is 13.6%; in test [8], 34%; in [9], 34.2%; in [10], 68.6%.
Consider `Cc1nccc2c3ccc(OCc4cn(-c5ccccc5)nn4)cc3n(CCCc3ccccc3)c12`, for which the growth in test [1] was 56.9%; in test [2], 38.5%; in [3] it was 73.8%; in test [4] it was 79.3%; in test [5] it was 76.8%; in test [6], 65.1%. The growth in test [7] was 80.4%; in test [8] it was 83.3%; in test [9] it was 81.3%; in test [10] it was 99%.
Regarding `O=c1c2ccccc2oc2ccc(OCCCCCN3CCCCCC3)cc12`, the growth in test [1] is 33.1%; in [2], 12.9%; in test [3], 77.1%; in test [4] it was 84%; in [5] it was 60.3%; in test [6] it was 80.7%. The growth is -35.2% (active) in [7], 2.08% (active) in test [8], 49.8% in [9] and 86.3% in test [10].
On to `Nc1n[nH]c2cccc(C#Cc3cccc(NC(=O)c4cc(N5CCOCC5)cc(C(F)(F)F)c4)c3)c12`, for which the growth in [1] was 36.9%; in test [2], 22.6%; in test [3] it was 71.5%; in test [4], 83.9%; in [5], 56.3%; in test [6], 69%. For the same compound, the growth is 55.7% in [7], 14% in test [8], 18.6% in [9] and 24.5% in [10].
`C#CC[C@@H]1C[C@]2(C)[C@H]3CC[C@@H]4[C@H]5[C@H](C(=C)C)CC[C@]5(C(=O)O)CC[C@@]4(C)[C@]3(C)CC[C@H]2C(C)(C)[C@H]1O`: the growth in [1] was 32%; in test [2], 35.9%; in test [3] it was -8.42% (active); in test [4] it was 56.8%; in [5], 26.3%; in test [6] it was 4.77% (active). Besides, the growth in test [7] is 74.5%; in [8] it was 72.2%; in test [9], 44.3%; in [10] it was 92%.
Take `C=C1C(=O)O[C@H]2[C@H]1CC/C(COC(=O)c1cccnc1)=C\CC[C@@]1(C)O[C@@H]21`: the growth is 34.4% in test [1]; 33.5% in test [2]; 83.4% in test [3]; 90.2% in [4]; 88.5% in test [5]; 66.1% in test [6]. Moreover, the growth in [7] was 88.9%; in test [8] it was 69.5%; in [9], 75%; in test [10] it was 89%.
Consider `CC(=O)Nc1nc2c(c(N)c1C#N)C(c1cccc(Cl)c1)C1=C(CCCC1=O)N2c1sc2c(c1C#N)CCCC2` (stereo not given), for which the growth was 30.1% in test [1]; 29.4% in test [2]; 81% in test [3]; 69.7% in [4]; 42.3% in test [5]; 20.8% in test [6]. The growth in test [7] was 61.5%; in test [8], 59.8%; in [9], 51.5%; in test [10], 82.4%.
`CC1(C)Cc2c(Br)c(Br)c(Br)c(OCC(O)CN3CCOCC3)c2O1` (stereo not given): the growth was 88.2% in test [1]; 64.6% in test [2]; 94% in test [3]; 100% in [4]; 93.5% in test [5]; 9.22% (active) in test [6]. Also, the growth is 66.5% in [7], 94.6% in test [8], 87.1% in test [9] and 137% in [10].
Consider `C=C(C)[C@@H]1CC[C@]2(C(=O)O)CC[C@]3(C)[C@H](CC[C@@H]4[C@@]5(C)C[C@@H](CC#Cc6ccccc6C)C(=O)C(C)(C)[C@@H]5CC[C@]43C)[C@@H]12`, for which the growth is 20.9% in [1]; 22.3% in test [2]; 58.1% in test [3]; 40% in test [4]; 25.4% in [5]; 31.4% in test [6]. Further, the growth in test [7] was 28.2%; in [8] it was 41.4%; in test [9], 43.6%; in test [10], 42.9%.
As for `Cc1c(C(=O)Nc2nc3ccccc3[nH]2)cnn1-c1ccccn1`, the growth in test [1] was 104%; in test [2] it was 66%; in test [3], 104%; in [4] it was 101%; in [5] it was 97.4%; in test [6], 93.1%. For the same compound, the growth is 99.9% in [7], 107% in [8], 104% in test [9] and 112% in test [10].
For the compound `Cc1c(Cl)cccc1NC(=O)c1sc2nc3c(cc2c1N)CCCCCC3`, the growth in [1] was 24.1%; in test [2], -10.3% (active); in test [3] it was -6.81% (active); in [4], 29.1%; in test [5], 15.7%; in test [6] it was 32.9%. The growth in test [7] was 28.7%; in test [8], 32%; in [9], 40.8%; in test [10] it was 58.7%.
In the case of `CCOC(=O)/C(=C/c1c(-c2ccccc2)[nH]c2ccccc12)C(=O)c1ccc(Cl)cc1`, the growth is 21.2% in test [1]; 44% in test [2]; 35% in test [3]; 79.4% in [4]; 50.5% in [5]; 12.5% in [6]. Moreover, the growth in test [7] is 53.4%; in test [8], 43.5%; in test [9], 44.3%; in [10], 75.6%.
